Measured values published in article PMC5540273 (PLoS ONE, 2017).

system: CHEK2; conditions: concentration: 1 μM, replicates: in singlicate; n = 1
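Further: KINOMEscan kinase panel screen.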

Compound | %Inh [%]
Cl.Cl.NCC(C(=O)Nc1cc(Br)c(-c2ccnc3[nH]ccc23)s1)c1ccccc1 (stereo not shown) [GSK1269851] | 0
Cl.c1ccc(-c2ccc3c(Nc4ccc5[nH]ncc5c4)ccnc3c2)nc1 [GW440137] | 14
NCCCC(NC(=O)c1cc(Br)c(-c2ccnc3[nH]ccc23)s1)c1ccccc1.O=C(O)C(F)(F)F.O=C(O)C(F)(F)F (stereo not shown) [GSK1287544] | 0
Cl.Cl.NCC(NCc1ccc(-c2ccnc3[nH]ccc23)s1)c1ccccc1 (stereo not shown) [GSK1321565] | 33
Cc1ccc(S(=O)(=O)Nc2ccc(Nc3nccc(Nc4cccc5[nH]ncc45)n3)cc2)cc1 [GSK581271] | 0
O=C(Nc1cccc(Oc2ccc3nc(NC(=O)C4CC4)cn3n2)c1)c1ccccc1C(F)(F)F | 11
COc1cccc(NC(=O)NC2CCN(c3ccnc(Nc4cc(OC)c(OC)c(OC)c4)n3)C2)c1 (stereo not shown) [GSK1379763] | 54
Cl.Cl.NCC(NC(=O)c1cc(-c2ccccc2)c(-c2ccnc3[nH]ccc23)s1)c1ccccc1 (stereo not shown) [GSK1321561] | 0
Cc1cccc(NC(=O)Nc2ccc(Oc3ncnc4ccn(C)c34)cc2)c1 | 0
COc1cc(Nc2nccc(-c3c(-c4cccc(NC(=O)c5c(F)cccc5F)c4)nn4ncccc34)n2)cc(OC)c1OC [GSK327238] | 14
COc1cc(Nc2nccc(N3CCC(NC(=O)Nc4cccc(C(C)=O)c4)C3)n2)cc(OC)c1OC (stereo not shown) [GSK1379753] | 0
Cc1ccc(C)c(NC(=O)NC2CCN(c3ccnc(Nc4ccc(F)cc4)n3)C2)c1 (stereo not shown) [GSK1379720] | 0
COc1ccc(CNC(=O)NC2CCN(c3ccnc(Nc4ccc(F)cc4)n3)CC2)cc1 [GSK1379788] | 34
Nc1ncc(-c2cccnc2)c2scc(-c3ccc4c(c3)CCN4C(=O)Cc3ccccc3)c12 [GSK683281] | 0
O=C(Nc1n[nH]c2cc(-c3ccoc3)ccc12)C1CC1 [SB-738481] | 6
O=c1[nH]cc(-c2ccc(N3CCOCC3)cc2)c2sc(-c3cn[nH]c3)cc12 [GSK2276055] | 14
Nc1n[nH]c2cnc(-c3ccccc3)cc12 [SB-642124] | 0
O=C(Nc1cccc(-c2nn3ccccc3c2-c2ccnc(Nc3cccc(C(F)(F)F)c3)n2)c1)c1c(F)cccc1F [GSK292658] | 0
CN(c1ccc(NC(=O)Nc2cc(C(F)(F)F)ccc2F)cc1)c1ccnc(Nc2ccc(S(N)(=O)=O)cc2)n1 [GW809893] | 20

Compound | %Inh [%]
CNC(=O)c1ccccc1Nc1nc(Nc2ccc(N3CCOCC3)cc2)ncc1Cl.Cl [GSK1576028] | 91.3
COC(=O)Nc1nc2ccc(Oc3ccc(NC(=O)Nc4cc(C(F)(F)F)ccc4F)cc3)cc2n1C.Cl [GW692089] | 58
COc1cc2c(cc1OCCN1CCNCC1)ncc1c3ccc(C#N)cc3[nH]c21 | 46
O=C(NC1CCN(c2ccnc(Nc3ccc(F)cc3)n2)C1)c1cc2ccccc2s1 (stereo not shown) [GSK1379716] | 38
Oc1cc(Nc2ccnc3cc(I)ccc23)ccc1F [GW552771] | 4
CCn1c(-c2nonc2N)nc2c(C#CC(C)(C)O)ncc(OCCCCN)c21.O=C(O)C(F)(F)F.O=C(O)C(F)(F)F [GSK507274] | 0
CC(=O)Nc1nc2cnc(Nc3cc(NC(=O)c4cccc(C5(C#N)CC5)c4Cl)ccc3C)nc2s1 | 4
O=C(Nc1ccccc1F)NC1CCN(c2ccnc(Nc3ccc(F)cc3)n2)CC1 [GSK1379800] | 0
O=C(Nc1n[nH]c2nc(-c3ccc(O)cc3)ccc12)C1CC1 [SB-710363] | 4
c1ccc(Oc2ccc(Nc3ccnc4cc(-c5ccc(CNCCN6CCOCC6)o5)ccc34)cc2)nc1 [GW567145] | 90.6
COc1cccc(C(=O)Nc2cccc(Oc3ccc4nc(NC(=O)C5CC5)cn4n3)c2)c1 | 0
Cc1occc1-c1ncc(OC[C@@H](N)Cc2c[nH]c3ccccc23)cc1-c1ccc2[nH]nc(C)c2c1.O=C(O)C(F)(F)F [GSK682037] | 0
COCCOCCOc1cc2ncc3c4ccc(C#N)cc4[nH]c3c2cc1OC | 57
Cn1cc(-c2ccc3c(c2)CCN3C(=O)Cc2cccc(Cl)c2)c2c(N)ncnc21 [GSK2606590] | 0
O=C(Nc1cccc(-c2nn3ncccc3c2-c2ccnc(Nc3ccccc3)n2)c1)c1c(F)cccc1F [GSK198271] | 0
CN(C)Cc1ccc(-c2ccc3c(Nc4ccc(Oc5ccccn5)cc4)ccnc3c2)o1 [GW567148] | 82
C[C@@H](Oc1cc(-n2cnc3cc(-c4ccnc(NCCS(C)(=O)=O)c4)ccc32)sc1C(N)=O)c1ccccc1Cl [GSK907232] | 0
O=C(O)C(F)(F)F.O=C(O)C(F)(F)F.O=c1[nH]ccc2nc(N[C@@H]3CCCNC3)nc(Nc3ccc(S(=O)(=O)N4CCOCC4)cc3)c12 [GSK2177277] | 74
